# Values joined by “and” are separate entries in the source; they are usually repeats but may differ in a detail not shown here. Equal entries are not always repeated. Values without a mark were called inactive. Inconclusive results are not listed. Entries that show only a call come without a potency. Active and inactive are the calls of the source. Unless noted, calls follow the shape of the dose curve; as a rule, active = well fitted curve in the direction sought with a large enough effect; inconclusive = small, poorly fitted or top-dose-only effect, or another doubt; inactive = no such curve, though single readings can be large; an effect the other way counts as inactive or inconclusive.
# Experiments:
# [1] = system: MKL-2; experiment: qHTS assay to identify novel small-molecules to repurpose for Merkel cell carcinoma treatment (AID 1296009); conditions: MCC and control cell lines, CellTiter-Glo viability, 72 h; series mostly up to 46 µM; also: nearly all actives have a fitted effect of over 60% in size; also: potency is read from the fitted curve at half-maximal effect
# Summary of the method: (§1)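 Luminescence from CellTiter-Glo, read 10 min after addition at room temperature, reported viability following a 72 hr, 37 degree celsius treatment with NPC or MIPE compounds in titration; values normalized to plate controls.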
# [2] = system: UISO; experiment: as above; conditions: MCC and control cell lines, CellTiter-Glo viability, 72 h; series mostly up to 46 µM
# Summary of the method: as §1
# [3] = system: WaGa; experiment: as above; conditions: MCC and control cell lines, CellTiter-Glo viability, 72 h; series mostly up to 46 µM
# Summary of the method: as §1
# [4] = system: C33A; experiment: Primary qHTS to identify gynecologic anti-cancer compounds using libraries of approved drugs and bioactive compounds (AID 1345084); conditions: Gynecologic cancer cell panel viability, ATPlite luminescence, 48 h; series mostly up to 57.5 µM; also: nearly all actives have a fitted effect of over 55% in size
# Summary of the method: (§2)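 Measured: luminescence after ATPlite addition (15 min, RT). Exposure: 48 h, 37 C, 5% CO2.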
# [5] = system: CASKI; experiment: as above; conditions: Gynecologic cancer cell panel viability, ATPlite luminescence, 48 h; series mostly up to 57.5 µM
# Summary of the method: as §2
# [6] = system: Es-2; experiment: as above; conditions: Gynecologic cancer cell panel viability, ATPlite luminescence, 48 h; series mostly up to 57.5 µM
# Summary of the method: as §2
# [7] = system: HeLa; experiment: as above; conditions: Gynecologic cancer cell panel viability, ATPlite luminescence, 48 h; series mostly up to 57.5 µM
# Summary of the method: as §2
# [8] = system: Hek293T; experiment: as above; conditions: Gynecologic cancer cell panel viability, ATPlite luminescence, 48 h, control line for the selectivity index; series mostly up to 57.5 µM
# Summary of the method: as §2
# [9] = system: JEG-3; experiment: as above; conditions: Gynecologic cancer cell panel viability, ATPlite luminescence, 48 h; series mostly up to 57.5 µM
# Summary of the method: as §2
# [10] = system: OV90; experiment: as above; conditions: Gynecologic cancer cell panel viability, ATPlite luminescence, 48 h; series mostly up to 57.5 µM
# Summary of the method: as §2
# [11] = system: PA-1; experiment: as above; conditions: Gynecologic cancer cell panel viability, ATPlite luminescence, 48 h; series mostly up to 57.5 µM
# Summary of the method: as §2
# [12] = system: SKOV3; experiment: as above; conditions: Gynecologic cancer cell panel viability, ATPlite luminescence, 48 h; series mostly up to 57.5 µM
# Summary of the method: as §2
# [13] = system: Tov-21-G; experiment: as above; conditions: Gynecologic cancer cell panel viability, ATPlite luminescence, 48 h; series mostly up to 57.5 µM
# Summary of the method: as §2
# [14] = system: Tov112D; experiment: as above; conditions: Gynecologic cancer cell panel viability, ATPlite luminescence, 48 h; series mostly up to 57.5 µM
# Summary of the method: as §2
# [15] = Drug repurposing screens with cells derived from glioblastoma tumor samples (AID 1345199); conditions: GBM patient neurospheres viability, ATP luminescence, 48 h; also: nearly all actives have a fitted effect of over 40% in size; also: potency is read from the fitted curve at half-maximal effect
# Summary of the method: (§3)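 Primary testing used CD133+ neurospheres from four GBM patients, seven concentrations, 48 h exposure and ATP-based viability; confirmation added three slower-growing patient lines.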
# [16] = system: astro; experiment: as above; conditions: viability, ATP luminescence, 48 h; series mostly up to 45.9 µM
# Summary of the method: as §3
# [17] = biological target: Nuclear receptor subfamily 1 group I member 2 (Rattus norvegicus) (UniProt Q9R1A7); experiment: qHTS assay for small molecule activators of the rat pregnane X receptor (rPXR) signaling pathway (AID 651751; call rule not given here); conditions: rPXR reporter cells, luciferase (One-Glo), 24 h
# Sequence of Nuclear receptor subfamily 1 group I member 2 (Rattus norvegicus) (Q9R1A7 whole entry, looked up): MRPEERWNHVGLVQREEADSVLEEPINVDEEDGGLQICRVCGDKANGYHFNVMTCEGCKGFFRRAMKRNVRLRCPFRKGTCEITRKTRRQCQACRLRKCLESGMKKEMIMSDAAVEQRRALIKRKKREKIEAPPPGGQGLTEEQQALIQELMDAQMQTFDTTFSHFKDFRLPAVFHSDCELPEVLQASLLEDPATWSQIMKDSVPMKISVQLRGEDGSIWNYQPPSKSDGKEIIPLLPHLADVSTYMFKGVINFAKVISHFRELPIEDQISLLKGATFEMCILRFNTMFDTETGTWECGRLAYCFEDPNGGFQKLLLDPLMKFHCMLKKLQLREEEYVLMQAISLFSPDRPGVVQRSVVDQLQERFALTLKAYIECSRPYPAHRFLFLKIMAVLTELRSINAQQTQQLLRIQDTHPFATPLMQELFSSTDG
# [18] = system: CAOV3; experiment: Primary qHTS to identify gynecologic anti-cancer compounds using libraries of approved drugs and bioactive compounds (AID 1345084); conditions: Gynecologic cancer cell panel viability, ATPlite luminescence, 48 h; series mostly up to 57.5 µM; also: nearly all actives have a fitted effect of over 55% in size
# Summary of the method: as §2
# [19] = at 45.9 µM (top of the series), tumour line B
# [20] = at 45.9 µM (top of the series), tumour line D
# [21] = at 46.1 µM (top of the series), tumour line C
# [22] = at 46 µM (top of the series), tumour line A
compound,measurement,setting,value
NCCNCCNCCNCCN,"activity change, negative = cytotoxicity",[1],-0.706% [at 9.22 µM]
same,"activity change, negative = cytotoxicity",[2],44% [at 9.22 µM]
same,"activity change, negative = cytotoxicity",[3],-2.21% [at 9.22 µM]
same,"activity change, negative = cytotoxicity",[4],13.2% [at 11.6 µM]
same,"activity change, negative = cytotoxicity",[5],1.72% [at 11.6 µM]
same,"activity change, negative = cytotoxicity",[6],-5.14% [at 11.6 µM]
same,"activity change, negative = cytotoxicity",[7],8.61% [at 11.6 µM]
same,"activity change, negative = cytotoxicity",[8],-2.17% [at 11.6 µM]
same,"activity change, negative = cytotoxicity",[9],-3.13% [at 11.6 µM]
same,"activity change, negative = cytotoxicity",[10],8.86% [at 11.6 µM]
same,"activity change, negative = cytotoxicity",[11],20.4% [at 11.6 µM]
same,"activity change, negative = cytotoxicity",[12],0% [at 11.6 µM]
same,"activity change, negative = cytotoxicity",[13],-0.438% [at 11.6 µM]
same,"activity change, negative = cytotoxicity",[14],0.19% [at 11.6 µM]
same,"activity, negative = cell killing",[15]; [19],-23.1%
same,"activity, negative = cell killing",[15]; [20],-12.1%
same,"activity, negative = cell killing",[15]; [21],1.79%
same,Potency,[16],inactive
same,max response,[17],-1.57% and 1.12%
COc1ccccc1O,Potency,[1],inactive
same,Potency,[2],inactive
same,Potency,[3],inactive
same,Potency,[4],inactive
same,Potency,[5],inactive
same,Potency,[6],inactive
same,Potency,[7],inactive
same,Potency,[8],inactive
same,Potency,[9],inactive
same,Potency,[10],inactive
same,Potency,[11],inactive
same,Potency,[12],inactive
same,Potency,[13],inactive
same,Potency,[14],inactive
same,"activity, negative = cell killing",[15]; [19],-3.97%
same,"activity, negative = cell killing",[15]; [20],4.42%
same,"activity, negative = cell killing",[15]; [22],-31.4%
same,"activity, negative = cell killing",[15]; [21],30.9%
same,"activity, negative = cell killing","[15]; at 91.6 µM (top of the series), tumour line B",-1.8%
same,"activity, negative = cell killing","[15]; at 91.6 µM (top of the series), tumour line D",-26.1%
same,"activity, negative = cell killing","[15]; at 99.2 µM (top of the series), tumour line C",-15%
same,Potency,[16],inactive
CCC(=O)Nc1ccc(O)cc1,Potency,[1],inactive
same,Potency,[2],inactive
same,Potency,[3],inactive
same,Potency,[4],inactive
same,Potency,[5],inactive
same,Potency,[6],inactive
same,Potency,[7],inactive
same,Potency,[8],inactive
same,Potency,[9],inactive
same,Potency,[10],inactive
same,Potency,[11],inactive
same,Potency,[12],inactive
same,Potency,[13],inactive
same,Potency,[14],inactive
same,"activity, negative = cell killing",[15]; [19],-16%
same,"activity, negative = cell killing",[15]; [20],-0.42%
same,"activity, negative = cell killing",[15]; [22],-15.2%
same,"activity, negative = cell killing",[15]; [21],-16.9%
same,Potency,[16],inactive
Nc1ccc(S(=O)(=O)Nc2ccc(Cl)nn2)cc1,Potency,[1],inactive
same,Potency,[2],inactive
same,Potency,[3],inactive
same,Potency,[4],inactive
same,Potency,[5],inactive
same,Potency,[6],inactive
same,Potency,[7],inactive
same,Potency,[8],inactive
same,Potency,[9],inactive
same,Potency,[10],inactive
same,Potency,[11],inactive
same,Potency,[12],inactive
same,Potency,[13],inactive
same,Potency,[14],inactive
same,"activity, negative = cell killing","[15]; at 20 µM (top of the series), tumour line C",-15.3%
same,"activity, negative = cell killing","[15]; at 21.2 µM (top of the series), tumour line B",-15.4%
same,"activity, negative = cell killing","[15]; at 21.2 µM (top of the series), tumour line D",-6%
same,"activity, negative = cell killing","[15]; at 21.3 µM (top of the series), tumour line A",-27.3%
same,"activity, negative = cell killing",[15]; [19],-5.57%
same,"activity, negative = cell killing",[15]; [20],-3.89%
same,"activity, negative = cell killing",[15]; [21],-7.4%
same,Potency,[16],inactive
NC(=O)c1ncn([C@@H]2O[C@H](CO)[C@@H](O)[C@H]2O)c1N,Potency,[1],inactive
same,Potency,[2],inactive
same,Potency,[3],inactive
same,Potency,[4],inactive
same,Potency,[5],inactive
same,Potency,[6],inactive
same,Potency,[7],inactive
same,Potency,[8],inactive
same,Potency,[9],inactive
same,Potency,[10],inactive
same,Potency,[11],inactive
same,Potency,[12],inactive
same,Potency,[13],inactive
same,Potency,[14],inactive
same,Potency,[16],inactive
CC(C)c1c(C(=O)Nc2ccccc2)c(-c2ccccc2)c(-c2ccc(F)cc2)n1CC[C@@H](O)C[C@@H](O)CC(=O)O,Potency,[1],2.66 µM (active)
same,Potency,[2],10.6 µM (active)
same,Potency,[3],7.5 µM (active)
same,Potency,[4],inactive
same,Potency,[18],inactive
same,Potency,[5],inactive
same,Potency,[6],inactive
same,Potency,[7],inactive
same,Potency,[8],inactive
same,Potency,[9],inactive
same,Potency,[10],inactive
same,Potency,[12],inactive
same,Potency,[13],inactive
same,Potency,[14],inactive
same,Potency,[16],11.2 µM (active)
Cc1cc(CC(=O)O)n(C)c1C(=O)c1ccc(Cl)cc1,Potency,[1],inactive
same,Potency,[2],inactive
same,Potency,[3],inactive
same,Potency,[4],inactive
same,Potency,[18],inactive
same,Potency,[5],inactive
same,Potency,[6],inactive
same,Potency,[7],inactive
same,Potency,[8],inactive
same,Potency,[9],inactive
same,Potency,[10],inactive
same,Potency,[11],inactive
same,Potency,[12],inactive
same,Potency,[13],inactive
same,Potency,[14],inactive
same,Potency,[16],inactive
same,max response,[17],-6.77%
C=CCn1c(=O)n([C@@H]2O[C@H](CO)[C@@H](O)[C@H]2O)c2nc(N)[nH]c(=O)c21,Potency,[1],inactive
same,Potency,[2],inactive
same,Potency,[3],inactive
same,Potency,[4],inactive
same,Potency,[5],inactive
same,Potency,[6],inactive
same,Potency,[7],inactive
same,Potency,[8],inactive
same,Potency,[9],inactive
same,Potency,[10],inactive
same,Potency,[11],inactive
same,Potency,[12],inactive
same,Potency,[13],inactive
same,Potency,[14],inactive
same,"activity, negative = cell killing",[15]; [19],-4.36%
same,"activity, negative = cell killing",[15]; [20],2.91%
same,"activity, negative = cell killing",[15]; [22],-17.2%
same,"activity, negative = cell killing",[15]; [21],-7.78%
same,Potency,[16],inactive
C=Cc1c(C)c2cc3[nH]c(cc4nc(cc5nc(cc1[nH]2)C(C)=C5CCC(=O)O)C(CCC(=O)O)=C4C)c(C)c3C=C,Potency,[1],inactive
same,Potency,[2],inactive
same,Potency,[3],inactive
same,Potency,[4],inactive
same,Potency,[18],inactive
same,Potency,[5],inactive
same,Potency,[6],inactive
same,Potency,[7],inactive
same,Potency,[8],inactive
same,Potency,[9],inactive
same,Potency,[10],inactive
same,Potency,[11],inactive
same,Potency,[13],inactive
same,Potency,[14],inactive
same,"activity, negative = cell killing",[15]; [19],-11.3%
same,"activity, negative = cell killing",[15]; [20],-20.2%
same,"activity, negative = cell killing",[15]; [22],-14%
same,"activity, negative = cell killing",[15]; [21],-7.06%
same,Potency,[16],inactive
NCCNCCNCCN,Potency,[1],inactive
same,Potency,[2],inactive
same,Potency,[3],inactive
same,Potency,[4],inactive
same,Potency,[5],inactive
same,Potency,[6],inactive
same,Potency,[7],inactive
same,Potency,[8],inactive
same,Potency,[9],inactive
same,Potency,[10],inactive
same,Potency,[11],inactive
same,Potency,[12],inactive
same,Potency,[13],inactive
same,Potency,[14],inactive
same,"activity, negative = cell killing",[15]; [19],-6%
same,"activity, negative = cell killing",[15]; [20],-28.2%
same,"activity, negative = cell killing",[15]; [21],-8.15%
same,Potency,[16],inactive
same,max response,[17],9.63%
C[C@H]1O[C@@H](n2cc(F)c(=O)[nH]c2=O)[C@H](O)[C@@H]1O,Potency,[1],inactive
same,Potency,[2],inactive
same,Potency,[3],inactive
same,Potency,[4],inactive
same,Potency,[18],inactive
same,Potency,[5],inactive
same,Potency,[6],inactive
same,Potency,[7],inactive
same,Potency,[8],inactive
same,Potency,[9],inactive
same,Potency,[10],inactive
same,Potency,[11],inactive
same,Potency,[12],inactive
same,Potency,[14],inactive
same,"activity, negative = cell killing",[15]; [19],-19.9%
same,"activity, negative = cell killing",[15]; [20],-17.4%
same,"activity, negative = cell killing",[15]; [22],-26.5%
same,"activity, negative = cell killing",[15]; [21],3.86%
same,Potency,[16],inactive
